Screening data as filed in PubChem BioAssay.
Shown are actives, neighbours in structure and some others; about 2.2% of the full set was active somewhere.
TDP43 rescue = inhibitors of TDP-43 toxicity in yeast; TDP-43 expressing yeast growth rescue, BacTiter-Glo, 24 h; Potency, µM (top dose mostly 46.1 µM), actives largely listed as activators; actives 1.8% (n = 410,000); further: nearly all actives have a fitted effect of over 50% in size
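Galactose-induced TDP-43 yeast, OD600=0.02, compound pinned; 24 hr, 30 deg C; BacTiter-Glo luminescence for growth. Inhibitors of TDP-43 toxicity read as activators.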
FUS suppressor = suppressors of FUS proteinopathy in yeast | S. cerevisiae FUS-expressing, growth rescue, OD600, 24 h | Potency, µM (highest dose often 76.6 µM), actives largely listed as activators | actives 0.24% (n = 390,000) | AID 1347120; further: nearly all actives have a fitted effect of over 55% in size
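Steps: raffinose overnight preculture; dilution to OD 0.005 in 2% galactose minimal medium; compound addition (concentration series); 24hr at 30C, 99% humidity; absorbance read at 600 nm.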
Abeta rescue = A-beta toxicity reversal in yeast; yeast expressing A-beta42, growth rescue, OD600, 48 h; response scale: 0% DMSO, 100% iron-clioquinol control; Potency, µM (top dose mostly 46.1 µM), actives largely listed as activators; actives 0.063% (n = 410,000); further: nearly all actives have a fitted effect of over 55% in size
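Yeast growth medium received pinned compounds, then yeast cells expressing toxic A-beta were added; plates incubated at 30 C for 48 hr. Growth read as absorbance at 600 nm, normalized to DMSO and equimolar FeCl3 plus clioquinol controls.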
Mito fusion yeast = mitochondrial division inhibition or fusion activation | AID 485298 | actives 0.23% (n = 320,000) | Potency, µM (highest dose often 46.1 µM), most hits filed as activators | S. cerevisiae fusion-defective mutant growth rescue, CellTiterGlo 48 h; further: nearly all actives have a fitted effect of over 45% in size
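Read-out: ATP-based luminescence (CellTiterGlo, 10 min ambient) reporting growth of fusion-defective ts yeast after 48 hours at 37C on glycerol/ethanol YPEG medium in the presence of compound.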
aSyn rescue = inhibitors of alpha-synuclein toxicity in yeast | Yeast expressing alpha-synuclein, growth rescue, BacTiter-Glo, 24 h | AID 652106 | actives 0.14% (n = 370,000) | Potency, µM (doses to about 46.1 µM), hits mostly activators; further: nearly all actives have a fitted effect of over 65% in size
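Rescue of yeast growth: cells expressing toxic alpha-synuclein, induced in galactose at OD600 0.02, incubated with compound 24 h at 30 C. ATP luminescence quantified growth; inhibitors of toxicity appear as activators.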
Each line names hits and unclear results; the compound was inactive in the other large screens. The call rests on the fitted dose curve; in most records, active means well fitted curve in the direction sought with a large enough effect; inconclusive means small, poorly fitted or top-dose-only effect, or another doubt; inactive means no such curve, though single readings can be large; an effect the other way counts as inactive or inconclusive.

COC(=O)CSc1nnc(-c2n[nH]c3c2CCC3)n1N	none (no result: TDP43 rescue, Abeta rescue, Mito fusion yeast, aSyn rescue)
S=c1[nH]c2ccccc2n2c(=S)[nH]nc12	TDP43 rescue inconclusive
CCC(C)NC(=O)c1c(N)n(/N=C/c2cccnc2)c2nc3ccccc3nc12 (stereo not drawn)	TDP43 rescue 14µM
Cc1ccc(N2C(=O)[C@@H]3CSC(c4ccc(Cl)cc4)N3C2=O)cc1 (stereo partly drawn)	TDP43 rescue 25.1µM (no result: Mito fusion yeast, aSyn rescue)
O=C(COc1ccc(Cl)cc1)Nc1ccc2[nH]ncc2c1	TDP43 rescue 2.8µM
C=CCN1C(=O)[C@@H](CC(=O)NCCCN2CCCC2=O)[C@]2(C(=O)OC)CCCCC=C12	none (no result: TDP43 rescue, Abeta rescue, Mito fusion yeast, aSyn rescue)
CC(C)(C)c1ccc2c(c1)OC(C(=O)N/N=C/c1ccc[nH]1)CO2 (stereo not drawn)	none (no result: TDP43 rescue, Abeta rescue, Mito fusion yeast, aSyn rescue)
O=C(CSc1nc2ccccc2c(=O)n1-c1ccc(Cl)cc1)NNC(=S)Nc1ccccc1	none (no result: TDP43 rescue, Abeta rescue, Mito fusion yeast, aSyn rescue)
Cc1ccc(C(=O)c2cc([N+](=O)[O-])ccc2N2CCOCC2)cc1	TDP43 rescue 35µM (no result: FUS suppressor)
Cc1ccc(NC(=O)C2COc3ccccc3O2)c(C)c1 (stereo not drawn)	TDP43 rescue 11µM
Cc1nc(Cl)c(C(=O)NC(C)(C)C)c(C)c1Cl	none
CC(C)(C)C(=O)OC12CCCN(C1)/C(=C/c1ccc(C#N)cc1)C2 (stereo not drawn)	none (no result: TDP43 rescue, Abeta rescue, Mito fusion yeast, aSyn rescue)
Cc1ccc(-c2nn3c(-c4ccc(C)cc4)nnc3c3ccccc23)cc1	none (no result: Mito fusion yeast, aSyn rescue)
Cc1ccc(Oc2ncnc(N)c2[N+](=O)[O-])cc1C	TDP43 rescue 11µM
COc1ccccc1OCCSc1nc2ccccc2n1CCC(=O)O	none
Cc1ccc(C)c(NS(=O)(=O)c2cc(C(=O)N3CCc4ccccc4C3)ccc2Cl)c1	FUS suppressor inconclusive, aSyn rescue 15.8µM
Cc1csc(NCC(=O)c2c(C)[nH]c3ccccc23)n1	none (no result: TDP43 rescue, FUS suppressor, Abeta rescue, Mito fusion yeast)
O=C(c1ccco1)N1N=C(c2cccs2)CC1c1ccco1 (stereo not drawn)	none (no result: FUS suppressor)
CCOC(=O)c1ccccc1NC(=S)N1CC(C)CC(C)C1 (stereo not drawn)	none
CCCCN(CCCC)C(=O)c1cc2c(=O)n3cccc(C)c3nc2s1	TDP43 rescue 22µM, FUS suppressor inconclusive (no result: Mito fusion yeast, aSyn rescue)
c1cn2c(NC3CCCCC3)c(-c3ccc(SC4CCCCC4)cc3)nc2cn1	TDP43 rescue inconclusive
COC(=O)C1CCN(C(=O)CCn2nnc(-c3cccs3)n2)CC1	none (no result: TDP43 rescue, Abeta rescue, Mito fusion yeast, aSyn rescue)
CCOC(=O)c1cc(C)nc(Sc2ccc(C)cc2)c1C#N	none
CCOc1ccccc1CNC(=O)c1cc2n(n1)CCCN(Cc1ccc(C)cc1)C2=O	TDP43 rescue 35.5µM, FUS suppressor inconclusive, Abeta rescue inconclusive (no result: Mito fusion yeast, aSyn rescue)
Cc1ccccc1OCC(=O)Nc1ccc2c(c1)COC2=O	none
COc1ccc2[nH]c(C(=O)N3CCN(c4ccccc4F)CC3)c(C)c2c1	TDP43 rescue 16µM
O=C(c1c[nH]c(C(=O)C(Cl)(Cl)Cl)c1)c1ccccc1F	TDP43 rescue 10µM
CC1=CCC2C(=O)N(c3ccc(Br)cc3C)C(=O)C2C1 (stereo not drawn)	TDP43 rescue inconclusive
O=S(=O)(Nc1nc(SCc2ccc(Cl)cc2)n[nH]1)c1ccc(F)cc1	TDP43 rescue 20µM, Abeta rescue inconclusive
CC1(C)CC(=O)C(N=Nc2ccc(Br)cc2)=C(O)C1	none
Cc1ccc(C(=O)OCn2ncc(Cl)c(Cl)c2=O)cc1	TDP43 rescue 3.2µM
Cc1cccc(C(=O)NC(=S)NNC(=O)c2ccccc2Cl)c1	Abeta rescue inconclusive, aSyn rescue 10µM (no result: FUS suppressor)
COc1ccc2c(c(-c3ccccc3)cn2C)c1-c1ccccc1	none (no result: TDP43 rescue, Abeta rescue, Mito fusion yeast, aSyn rescue)
CN(C)c1ccc(/C=C/c2c([N+](=O)[O-])c(=O)n(C)c(=O)n2C)cc1	none
Cc1ccccc1NC(=O)COC(=O)CC1CCCC1	none
Nc1nonc1-c1noc(-c2ccccc2Br)n1	TDP43 rescue 13µM
O=C(c1cccc(Cl)c1)N1c2ncnn2C2(CCCCC2)[C@@H]2CCCC[C@@H]21	TDP43 rescue 13µM (no result: Mito fusion yeast, aSyn rescue)
Nc1ccc2c(c1)-c1ccc(F)cc1C2=O	aSyn rescue 14µM (no result: FUS suppressor, Mito fusion yeast)
COC(=O)[C@]1(C#N)CC(=O)N(C)[C@@H]1c1ccccc1	none (no result: TDP43 rescue, Abeta rescue, Mito fusion yeast, aSyn rescue)
CC(C)Oc1ccc(F)cc1-c1cc(C(=O)N2CCc3ccccc3C2)[nH]n1	TDP43 rescue 28.2µM, FUS suppressor inconclusive (no result: Mito fusion yeast)
COc1ccc(/C=N/N2CCOCC2)cc1COc1ccc(F)cc1	TDP43 rescue inconclusive
CCOC(=O)N1CCN(C(=O)CN(C2CCCCC2)S(=O)(=O)c2ccc(C)cc2)CC1	TDP43 rescue inconclusive
O=C(CCl)N=c1sccn1Cc1ccccc1Cl	TDP43 rescue 22µM
CCOC(=O)c1c(C)[nH]c(C(=O)CN2C(=O)NC3(CCCC3)C2=O)c1C	none
Cc1cccc(NS(=O)(=O)c2cc(C(=O)N3CCc4ccccc4C3)ccc2Cl)c1C	FUS suppressor inconclusive, aSyn rescue 10µM
O=C(NCc1ccccc1Cl)C1CCCN(c2nc3ccccc3o2)C1 (stereo not drawn)	none (no result: TDP43 rescue, Abeta rescue, Mito fusion yeast, aSyn rescue)
O=[N+]([O-])c1ccccc1OCc1nc(-c2cccs2)no1	TDP43 rescue 13µM
CCc1ccc(OCC(=O)NCCc2ccc3c(c2)OCCO3)cc1	TDP43 rescue 32µM
